The record followed here is PubChem BioAssay (NCATS).

Where “and” joins values, the source holds several entries; their conditions need not be identical. Equal values may be shown once. Inconclusive results are not listed. Calls of active or inactive are those of the source. Unless noted, calls come from the whole dose curve.

Experiment [1] can be described thus: Cell Viability - NIH 3T3 (AID 541; active = well fitted curve in the direction sought with a large enough effect; an effect the other way counts as inactive or inconclusive;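 note: cells exposed to compound for 40 hours; plate controls were DMSO alone for no effect and tamoxifen positive control for full effect; nearly all actives have a fitted effect of over 25% in size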). Particulars: NIH 3T3 cell viability, qHTS; activity change, negative = cytotoxicity: at 92.2 µM (top of the series). Summed up:
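Cells seeded at 1000/well, rested 5 hr at 37 °C, then dosed and incubated 40 hr at 37 °C. CellTiter-Glo added, 20 min room temperature, luminescence read. AC50 by Hill fit.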
For orientation: In qHTS, concentration-response curves come from the screen itself.

In experiment [2] the target is Glucocorticoid receptor (Homo sapiens) (UniProt P04150). The experiment is described as follows: qHTS assay for small molecule agonists of glucocorticoid receptor signaling (AID 588532; active = well fitted curve in the direction sought with a large enough effect in the signal ratio, with a control signal flat; the % refers to the signal ratio;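 note: 100% = dexamethasone at 0.1 µM and 0% = DMSO only wells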). Particulars: HeLa MMTV-bla, beta-lactamase ratio, agonist, 18 h; stronger effect = higher value; percent of dexamethasone control, DMSO zero. The method, boiled down:
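Agonist-mode qHTS: GRE-driven beta-lactamase in HeLa cells exposed 18 h to titrated compounds (up to 92 uM), then CCF4 ratio read after 2 h at RT; Hill-fitted EC50, efficacy relative to 0.1 uM dexamethasone.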

Experiment [3] has the same target. The experiment is described as follows: qHTS assay for small molecule antagonists of glucocorticoid receptor signaling (AID 588533; active = well fitted inhibition curve with a large enough effect in the signal ratio, with a control signal flat, not every such curve was filed as active; the % refers to the signal ratio;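 note: cells stimulated with 2 nM dexamethasone as agonist; % is set by controls: 0 for no effect and ±100 for the full control effect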). Summed up: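 Antagonist-mode qHTS: compound titrations added to GRE-bla HeLa cells, then dexamethasone 2 nM final; 18 h, 37 C. CCF4 FRET fluorescence normalized to dexamethasone and DMSO; IC50 from Hill fit.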
The target in experiment [4] is Peroxisome proliferator-activated receptor delta (Homo sapiens) (UniProt Q03181). The experiment is described as follows: qHTS assay for small molecule agonists of peroxisome proliferator-activated receptor delta signaling (AID 588534).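 Note: 0% = DMSO basal wells and 100% = positive control agonist at 10 µM.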 Summed up: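 Agonist-mode qHTS; reporter cells, 5 hrs 37 C pre-incubation; compound titration, 18 hrs 37 C; CCF4 dye, 2 hrs RT; fluorescence read. EC50/efficacy via Hill fit.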
Sequence of Peroxisome proliferator-activated receptor delta (Homo sapiens) (Q03181 whole entry, looked up): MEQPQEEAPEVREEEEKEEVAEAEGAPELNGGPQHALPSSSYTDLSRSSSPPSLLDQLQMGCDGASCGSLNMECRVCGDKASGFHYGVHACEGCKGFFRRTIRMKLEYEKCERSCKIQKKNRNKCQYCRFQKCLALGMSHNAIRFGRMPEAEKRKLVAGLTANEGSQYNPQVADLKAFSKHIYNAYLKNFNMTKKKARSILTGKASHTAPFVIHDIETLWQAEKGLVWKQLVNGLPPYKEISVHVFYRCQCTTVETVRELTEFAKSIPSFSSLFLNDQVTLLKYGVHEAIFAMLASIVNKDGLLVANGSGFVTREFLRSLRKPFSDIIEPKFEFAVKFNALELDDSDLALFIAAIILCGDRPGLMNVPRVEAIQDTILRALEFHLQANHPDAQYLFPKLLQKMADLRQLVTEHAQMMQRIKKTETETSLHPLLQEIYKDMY

Experiment [5] in a line: qHTS assay for small molecule antagonists of peroxisome proliferator-activated receptor delta signaling (AID 588535; active = well fitted inhibition curve with a large enough effect in the signal ratio, with a control signal flat, not every such curve was filed as active; the % refers to the signal ratio;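 for max response: cells co-treated with a PPAR-delta agonist as stimulator during compound exposure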). Particulars: HEK293T PPARd-UAS-bla, beta-lactamase FRET ratio, 18 h; 460 nm channel. The method, boiled down:
(§1)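 Titrations were run on PPAR-delta-UAS-bla HEK293T cells in charcoal/dextran-stripped serum, incubated 18 h at 37 C. CCF4 fluorescence (460/530 nm) after 2 h RT; Hill equation yields IC50 and maximal response.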

The target in experiment [6] is Vitamin D3 receptor (Homo sapiens) (UniProt P11473). As to the kind of experiment: qHTS assay for small molecule agonists of vitamin D receptor signaling (AID 588543).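 Note: 0% = DMSO basal and 100% = reference agonist control.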 Summed up: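 qHTS in agonist mode: compound titrations stimulate a VDR-driven β-lactamase reporter in HEK293T cells over 16 h at 37 °C. Response normalized to 50 nM 1α,25-dihydroxyvitamin D3 = 100%, DMSO = 0%; Hill fitting gives EC50 and maximal response.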
Sequence of Vitamin D3 receptor (Homo sapiens) (P11473 whole entry, looked up): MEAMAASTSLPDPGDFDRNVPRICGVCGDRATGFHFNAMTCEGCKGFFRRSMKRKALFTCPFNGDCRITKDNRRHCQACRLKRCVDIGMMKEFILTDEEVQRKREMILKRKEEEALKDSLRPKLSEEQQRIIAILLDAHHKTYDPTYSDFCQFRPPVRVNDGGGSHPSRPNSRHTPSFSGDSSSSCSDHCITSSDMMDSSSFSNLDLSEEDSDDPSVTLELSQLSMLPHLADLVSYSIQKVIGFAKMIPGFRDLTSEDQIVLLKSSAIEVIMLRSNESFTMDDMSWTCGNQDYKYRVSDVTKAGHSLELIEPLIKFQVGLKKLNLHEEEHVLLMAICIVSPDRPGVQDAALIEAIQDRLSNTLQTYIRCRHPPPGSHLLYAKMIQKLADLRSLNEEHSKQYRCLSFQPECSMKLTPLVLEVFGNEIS

The target of experiment [7] is Thyroid hormone receptor beta (Homo sapiens) (UniProt P10828). The experiment is described as follows: qHTS assay for small molecule agonists of thyroid hormone receptor beta signaling (AID 588545).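 Note: 0% = DMSO only and 100% = 10 nM T3.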 Summed up:
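Beta-lactamase reporter activity under TR response element control is measured in HEK 293 cells after 18 hrs compound exposure. Signal is ratiometric CCF4 fluorescence, 460/530 nm.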

For experiment [8] the target is unchanged. The experiment is described as follows: qHTS assay for small molecule antagonists of thyroid hormone receptor beta signaling (AID 588547; active = well fitted inhibition curve with a large enough effect in the signal ratio, with a control signal flat, not every such curve was filed as active; the % refers to the signal ratio;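 note: cells stimulated with 0.4 nM T3 agonist during compound exposure; % is set by controls: 0 for no effect and ±100 for the full control effect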). Particulars: TR-UAS-bla HEK293, beta-lactamase ratio, antagonist mode, 18 h. Summed up:
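Inhibition of T3-driven (0.4nM final) beta-lactamase reporter activity was measured over 0.59 nM to 92 uM compound after 18 h at 37 C. The cells were GripTite HEK293 TR-UAS-bla in charcoal/dextran-stripped serum, with CCF4 ratio read-out and IC50 from Hill fits.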

Experiment [9] is described as follows: qHTS assay for small molecule disruptors of the mitochondrial membrane potential - 5 hr assay (AID 651755). Note: % is set by controls: 0 for no effect and ±100 for the full control effect; nearly all actives have a fitted effect of over 40% in size. The method, boiled down:
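Membrane-potential dye readout: red aggregate (540 ex/590 em) versus green monomer (490 ex/535 em) fluorescence after 30 min dye loading, following 5 hr compound exposure at 37C of overnight-plated HepG2 cells.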

Experiment [10] addresses Tumor necrosis factor (Homo sapiens) (UniProt P01375). As to the kind of experiment: qHTS assay to identify small molecules that stimulate Tumor Necrosis Factor-alpha (TNF-alpha) secretion (AID 651757; active = well fitted curve in the direction sought with a large enough effect in the signal ratio; the % refers to the signal ratio; note: 0% is about no effect). Summed up:
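Human monocytic THP-1 cells are plated, treated with compound and held at 37 C for 17 hrs. Labeled anti-TNF-alpha antibody mixture is then added; after 3 hr at room temperature, TR-FRET signal reports secreted TNF-alpha.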

The target of experiment [11] is Estrogen receptor (Homo sapiens) (UniProt P03372). As to the kind of experiment: qHTS assay for small molecule antagonists of estrogen receptor alpha signaling (AID 588513; active = well fitted curve in the direction sought with a large enough effect in the signal ratio, with a control signal flat, not every such curve was filed as active; the % refers to the signal ratio; note: % is set by controls: 0 for no effect and ±100 for the full control effect). Summed up: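 Cells were plated at 5000/well and incubated 4 h at 37 C. Compounds were added as 1:2 dilution series, duplicates. 17-beta-estradiol (0.5nM final) was added for 18 h before CCF4 detection.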
Sequence of Estrogen receptor (Homo sapiens) (P03372 whole entry, looked up): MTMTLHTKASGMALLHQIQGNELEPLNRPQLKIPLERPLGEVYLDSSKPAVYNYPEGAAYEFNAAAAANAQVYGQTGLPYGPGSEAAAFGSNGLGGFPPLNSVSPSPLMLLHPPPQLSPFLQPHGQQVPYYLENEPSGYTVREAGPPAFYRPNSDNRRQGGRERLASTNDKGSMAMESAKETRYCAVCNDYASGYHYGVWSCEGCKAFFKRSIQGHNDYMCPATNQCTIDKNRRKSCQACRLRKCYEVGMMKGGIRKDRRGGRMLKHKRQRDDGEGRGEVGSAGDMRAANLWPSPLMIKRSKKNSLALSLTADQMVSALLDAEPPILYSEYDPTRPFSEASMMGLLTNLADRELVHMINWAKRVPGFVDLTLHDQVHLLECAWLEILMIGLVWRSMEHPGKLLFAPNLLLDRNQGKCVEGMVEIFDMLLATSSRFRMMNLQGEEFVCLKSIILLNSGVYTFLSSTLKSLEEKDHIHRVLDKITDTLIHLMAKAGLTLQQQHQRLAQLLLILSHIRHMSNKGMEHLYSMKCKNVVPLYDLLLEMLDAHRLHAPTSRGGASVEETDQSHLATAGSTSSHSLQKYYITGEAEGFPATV

Experiment [12] has as its target Bile acid receptor (Homo sapiens) (UniProt Q96RI1). The experiment is described as follows: qHTS assay for small molecule agonists of farnesoid X receptor signaling (AID 588527).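 Note: 0% = vehicle basal and 100% = reference agonist.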 The conditions noted are these: HEK293T FXR-UAS-bla, beta-lactamase ratio, 16 h; stronger effect = higher value. The method, boiled down: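 Read-out: beta-lactamase reporter fluorescence with CCF4 substrate in GeneBLAzer FXR-UAS-bla HEK293T cells, after 16 h compound exposure at 37 C. Response scaled between DMSO basal (0%) and chenodeoxycholic acid at 100 uM (100%).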

The target in experiment [13] is Peroxisome proliferator-activated receptor delta (Homo sapiens) (UniProt Q03181). The experiment is described as follows: qHTS assay for small molecule antagonists of peroxisome proliferator-activated receptor delta signaling (AID 588535).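 For max response: cells co-treated with a PPAR-delta agonist as stimulator during compound exposure.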 Summed up:
as §1

In experiment [14] the target is Peroxisome proliferator-activated receptor gamma (Homo sapiens) (UniProt P37231). The experiment is described as follows: qHTS assay for small molecule agonists of peroxisome proliferator-activated receptor gamma signaling (AID 588536; active = well fitted curve in the direction sought with a large enough effect in the signal ratio, with a control signal flat, not every such curve was filed as active; the % refers to the signal ratio;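 note: 0% = DMSO basal wells and 100% = rosiglitazone at 2 µM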). The method, boiled down: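 Beta-lactamase reporter read-out: CCF4 fluorescence (ex 405, em 460/530 nm) after 2 h at RT. HEK293 GeneBLAzer cells were treated for 16 h at 37 C. Hill fits gave EC50 and efficacy versus 2 uM rosiglitazone (100%) and DMSO (0%).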
Sequence of Peroxisome proliferator-activated receptor gamma (Homo sapiens) (P37231 whole entry, looked up): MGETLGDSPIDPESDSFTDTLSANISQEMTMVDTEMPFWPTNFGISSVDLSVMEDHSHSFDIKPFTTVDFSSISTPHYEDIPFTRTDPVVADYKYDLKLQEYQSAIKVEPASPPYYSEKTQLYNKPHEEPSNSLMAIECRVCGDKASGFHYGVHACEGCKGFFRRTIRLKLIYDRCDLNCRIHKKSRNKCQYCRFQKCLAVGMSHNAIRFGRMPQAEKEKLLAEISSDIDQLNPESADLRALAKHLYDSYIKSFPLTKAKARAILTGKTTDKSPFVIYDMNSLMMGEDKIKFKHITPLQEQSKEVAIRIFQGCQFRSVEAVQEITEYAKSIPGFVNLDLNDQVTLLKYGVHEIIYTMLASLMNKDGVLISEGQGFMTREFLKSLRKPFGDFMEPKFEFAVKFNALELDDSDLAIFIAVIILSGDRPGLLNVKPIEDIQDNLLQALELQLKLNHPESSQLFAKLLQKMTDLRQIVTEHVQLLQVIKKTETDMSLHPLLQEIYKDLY

Experiment [15] has the same target. As to the kind of experiment: qHTS assay for small molecule antagonists of peroxisome proliferator-activated receptor gamma signaling (AID 588537; active = well fitted inhibition curve with a large enough effect in the signal ratio, with a control signal flat, not every such curve was filed as active; the % refers to the signal ratio;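 note: reporter cells co-stimulated with 50 nM rosiglitazone agonist during compound treatment; % of control where 0% means no effect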). Summed up: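 Antagonist-mode β-lactamase reporter screen run as a titration series. HEK293 PPARγ-UAS-bla cells are stimulated with rosiglitazone (50 nM final) for 16 h, then CCF4 is read at 460/530 nm. Data are scaled between DMSO and rosiglitazone and fitted to the Hill equation.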

Experiment [16] can be described thus: qHTS assay to identify small molecules that stimulate interleukin-8 (IL-8) secretion (AID 651758; active = well fitted activation curve with a large enough effect in the signal ratio; the % refers to the signal ratio; note: 0% is about no effect). The method, boiled down: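 Secreted IL-8 measured homogeneously by TR-FRET (two labelled anti-IL-8 antibodies, 1-3 h at room temperature) after a 16 h, 37 C compound treatment of THP-1 cells at 2000 cells/well.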
The target in experiment [17] is Nuclear receptor ROR-gamma (Homo sapiens) (UniProt P51449). As to the kind of experiment: qHTS assay for small molecule antagonists of the retinoid-related orphan receptor gamma (ROR-gamma) signaling pathway (AID 651802; active = well fitted curve in the direction sought with a large enough effect; an effect the other way counts as inactive or inconclusive;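 note: CHO cells with doxycycline-induced ROR-gamma expression; % is set by controls: 0 for no effect and ±100 for the full control effect; nearly all actives have a fitted effect of over 60% in size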). Summed up: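 Steps: cells dispensed; compound or DMSO transferred by pin tool; doxycycline added to induce the ROR response element-driven luciferase; plates held 16hr at 37C; ONE-Glo added and luminescence measured.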
Sequence of Nuclear receptor ROR-gamma (Homo sapiens) (P51449 whole entry, looked up): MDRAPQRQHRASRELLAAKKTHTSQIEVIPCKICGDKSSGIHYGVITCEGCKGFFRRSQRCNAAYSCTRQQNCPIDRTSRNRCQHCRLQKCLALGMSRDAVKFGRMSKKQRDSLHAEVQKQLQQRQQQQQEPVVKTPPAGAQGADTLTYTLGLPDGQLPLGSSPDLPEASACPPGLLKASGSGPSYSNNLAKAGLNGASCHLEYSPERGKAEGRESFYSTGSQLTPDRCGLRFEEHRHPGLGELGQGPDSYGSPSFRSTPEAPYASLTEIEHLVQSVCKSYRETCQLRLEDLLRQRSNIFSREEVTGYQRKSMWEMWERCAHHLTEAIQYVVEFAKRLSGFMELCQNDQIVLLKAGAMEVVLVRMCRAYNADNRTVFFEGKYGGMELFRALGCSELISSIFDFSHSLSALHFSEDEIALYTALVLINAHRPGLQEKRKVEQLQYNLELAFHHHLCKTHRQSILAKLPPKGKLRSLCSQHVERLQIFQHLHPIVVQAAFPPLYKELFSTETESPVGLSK

Experiment [18] in a line: qHTS assay for small molecule agonists of the antioxidant response element (ARE) signaling pathway measured by Nrf2-dependant transcriptional activity (AID 720636; active = well fitted curve in the direction sought with a large enough effect in the repeat runs; an effect the other way counts as inactive or inconclusive; note: % of control where 0% means no effect). The method, boiled down:
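Quantitative HTS format in HepG2 cells stably expressing an ARE-luciferase reporter; 16 hr compound treatment at 37 C, luciferase signal detected with ONE-Glo.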

The nature of experiment [19]: qHTS assay for small molecule activators of the nuclear factor-kappa B (NF-kB) signaling pathway (AID 651749; active = well fitted activation curve with a large enough effect in the signal ratio; the % refers to the signal ratio; note: % of control where 0% means no effect). Particulars: NF-kB-bla ME-180 cells, beta-lactamase FRET ratio, 16 h; stronger effect = higher value. The method, boiled down: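 Activation measured after 16 hr compound treatment at 37C, 5% CO2, of 2,000 ME-180 cells/well stably expressing an NF-kB response element–driven beta-lactamase reporter, via FRET-disruption fluorescence.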

A short description of experiment [20]: qHTS assay for environmental chemicals that activate the Aryl hydrocarbon Receptor (AhR) signaling pathway (AID 651777; active = well fitted curve in the direction sought with a large enough effect; an effect the other way counts as inactive or inconclusive; note: % of control where 0% means no effect; nearly all actives have a fitted effect of over 15% in size). Particulars: 1A2-DRE human hepatoma cells, luciferase, 24 h; activation: stronger effect = higher value. The method, boiled down:
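Quantitative HTS in stably transfected human liver-derived cells whose luciferase gene sits downstream of the CYP1A2 promoter and dioxin response element. After 24 hr exposure at 37 C, One-Glo luminescence was measured.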

Sequence of Tumor necrosis factor (Homo sapiens) (P01375 whole entry, looked up): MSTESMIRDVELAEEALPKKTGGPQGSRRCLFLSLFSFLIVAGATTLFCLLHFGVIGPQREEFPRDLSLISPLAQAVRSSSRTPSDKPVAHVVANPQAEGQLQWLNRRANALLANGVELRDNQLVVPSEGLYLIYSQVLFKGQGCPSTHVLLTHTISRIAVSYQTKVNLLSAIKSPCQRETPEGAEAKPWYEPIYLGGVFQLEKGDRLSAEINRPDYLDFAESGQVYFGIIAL
Sequence of Thyroid hormone receptor beta (Homo sapiens) (P10828 whole entry, looked up): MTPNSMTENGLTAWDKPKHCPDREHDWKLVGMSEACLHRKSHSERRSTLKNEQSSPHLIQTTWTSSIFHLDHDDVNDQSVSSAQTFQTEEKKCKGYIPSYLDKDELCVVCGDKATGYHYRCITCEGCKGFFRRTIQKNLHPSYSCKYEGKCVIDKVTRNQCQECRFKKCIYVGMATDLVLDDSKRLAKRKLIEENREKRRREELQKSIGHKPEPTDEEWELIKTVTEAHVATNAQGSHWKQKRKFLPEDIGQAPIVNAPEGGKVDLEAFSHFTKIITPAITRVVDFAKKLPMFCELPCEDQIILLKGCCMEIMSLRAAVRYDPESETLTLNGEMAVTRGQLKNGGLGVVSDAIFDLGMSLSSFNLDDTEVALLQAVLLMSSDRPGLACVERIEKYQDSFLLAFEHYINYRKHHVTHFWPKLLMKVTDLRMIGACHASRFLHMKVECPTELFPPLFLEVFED
Sequence of Glucocorticoid receptor (Homo sapiens) (P04150 whole entry, looked up): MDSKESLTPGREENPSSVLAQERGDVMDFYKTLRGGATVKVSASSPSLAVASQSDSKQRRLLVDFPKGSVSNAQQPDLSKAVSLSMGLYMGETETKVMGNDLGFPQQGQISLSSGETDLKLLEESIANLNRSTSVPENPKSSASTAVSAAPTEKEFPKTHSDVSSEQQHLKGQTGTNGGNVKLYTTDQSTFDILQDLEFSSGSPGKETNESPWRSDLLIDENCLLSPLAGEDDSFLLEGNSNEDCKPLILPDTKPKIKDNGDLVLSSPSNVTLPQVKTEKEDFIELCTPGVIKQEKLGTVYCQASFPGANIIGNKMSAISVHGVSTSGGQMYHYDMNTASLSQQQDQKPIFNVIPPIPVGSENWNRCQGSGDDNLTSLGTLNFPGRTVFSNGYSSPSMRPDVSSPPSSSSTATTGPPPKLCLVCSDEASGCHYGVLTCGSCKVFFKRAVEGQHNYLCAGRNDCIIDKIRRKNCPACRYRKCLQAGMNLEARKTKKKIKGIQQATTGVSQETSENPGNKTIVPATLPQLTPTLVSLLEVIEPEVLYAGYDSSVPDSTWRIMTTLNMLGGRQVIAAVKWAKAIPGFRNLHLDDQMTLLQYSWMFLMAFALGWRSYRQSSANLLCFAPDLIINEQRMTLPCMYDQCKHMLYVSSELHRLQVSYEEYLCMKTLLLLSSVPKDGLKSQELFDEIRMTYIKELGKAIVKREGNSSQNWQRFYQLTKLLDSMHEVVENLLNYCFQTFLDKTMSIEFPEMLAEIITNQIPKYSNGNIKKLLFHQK
Sequence of Bile acid receptor (Homo sapiens) (Q96RI1 whole entry, looked up): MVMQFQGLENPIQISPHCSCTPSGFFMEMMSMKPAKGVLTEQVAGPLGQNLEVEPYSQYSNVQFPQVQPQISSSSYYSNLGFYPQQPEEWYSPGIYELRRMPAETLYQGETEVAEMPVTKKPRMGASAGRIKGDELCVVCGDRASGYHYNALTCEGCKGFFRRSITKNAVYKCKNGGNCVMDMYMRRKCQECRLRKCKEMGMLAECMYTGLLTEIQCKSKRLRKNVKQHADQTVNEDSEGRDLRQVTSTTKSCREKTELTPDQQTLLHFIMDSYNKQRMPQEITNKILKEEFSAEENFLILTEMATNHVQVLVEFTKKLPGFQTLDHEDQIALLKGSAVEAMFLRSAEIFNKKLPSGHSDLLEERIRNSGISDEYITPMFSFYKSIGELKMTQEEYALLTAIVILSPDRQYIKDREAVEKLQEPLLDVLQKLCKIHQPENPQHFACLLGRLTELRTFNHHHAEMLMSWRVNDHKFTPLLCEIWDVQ

As for `ClCC(Cl)CCl`, the Potency entry in experiment [1], in experiment [7] and in experiment [9] was “inactive” in each case. In experiment [2], the activation was -1.49% (inactive) and -1.66% (inactive). Moreover, the outcome in [3], in experiment [4], in [6] and in experiment [10] was inactive. In addition, the max response in [5] is 17.7%. Further, in experiment [8], the activity change % (negative = inhibition) is 0.0158% (inactive) and 2.43% (inactive).

On to `OCCOCCO`, for which the Potency result in experiment [1], in experiment [11], in experiment [15], in [7], in experiment [9] and in experiment [16] was “inactive” each time. In addition, the Potency entry in [17] and in experiment [18] was “inactive” each time. The results for the activation in experiment [12] and in experiment [2] were -2.87% (inactive) and -0.687% (inactive), respectively. The outcome in experiment [3], in experiment [4], in experiment [13], in [14], in [6] and in experiment [10] was inactive. In addition, the max response in experiment [5] is 5.13%. Also, in experiment [8], the activity change % (negative = inhibition) is -14.9% (inactive).

For `Cl/C=C\Cl`, the Potency entry in [1], in experiment [11] and in experiment [18] was “inactive” in each case. Moreover, the activation is 16.7% (inactive) in [2], 0.0953% (inactive) in [19] and 0.819% (inactive) in [20]. In addition, the outcome in experiment [3], in experiment [4], in [13] and in experiment [10] was inactive. Also, in [5], the max response was -22.4%. Also, in [8], the activity change % (negative = inhibition) was 0.348% (inactive).

For `CCCBr`, the Potency result in experiment [1], in [11], in experiment [15], in [7], in experiment [9] and in experiment [16] was “inactive” throughout. Besides, the Potency result in experiment [17] and in [18] was “inactive” throughout. Further, the activation in experiment [12] was -1.67% (inactive); in experiment [2], -1.9% (inactive); in [20], 0.665% (inactive). Besides, the compound was classed as inactive in experiment [3] and in experiment [14].

For `Clc1cccc2ccccc12`, the Potency entry in [1], in [7], in [9], in [16], in experiment [17] and in [18] was “inactive” in each case. In addition, the result in experiment [4], in experiment [13] and in experiment [10] was inactive. Moreover, the max response in experiment [5] was -15.1%. The activity change % (negative = inhibition) in [8] was -4.95% (inactive). Also, the activation in [19] was 0.856% (inactive); in experiment [20], -0.754% (inactive).

With `CC(C)CON=O`, the Potency entry in experiment [1], in experiment [11], in experiment [9] and in [18] was “inactive” each time. Besides, the values for the activation in [2] and in experiment [20] were 2.25% (inactive) and 1.53% (inactive), respectively. Moreover, the compound was classed as inactive in experiment [3], in experiment [4], in experiment [13], in [14] and in experiment [10]. The max response in experiment [5] is -5.59%.

Take `Nc1cc(Cl)ccc1Cl`: the Potency entry in [1], in [7], in experiment [9], in experiment [17] and in [18] was “inactive” each time. Besides, the activation in experiment [2] was -3.66% (inactive). Further, the outcome in experiment [3], in [4] and in [10] was inactive. Moreover, the activity change % (negative = inhibition) in experiment [8] is 16.8% (inactive).

For the compound `Nc1cc(Cl)cc(C(=O)O)c1Cl`, the Potency entry in [1], in [15], in experiment [9], in experiment [17] and in experiment [18] was “inactive” throughout. Further, the result in experiment [4], in [13], in [14], in experiment [6] and in [10] was inactive. Also, the max response in experiment [5] was -17.7% and 9.43%. The activity change % (negative = inhibition) in [8] was -1.41% (inactive). Moreover, the activation in experiment [20] was 7.92% (inactive) and 6.33% (inactive).
